# The list is not random: actives were taken first. Their share in the collection is about 2.8%.
# KDM5B inh – Primary screen for KDM5B Histone Demethylases FDH-coupled qHTS; KDM5B demethylase, FDH-coupled NADH fluorescence (FDH is formaldehyde dehydrogenase); 220,000 tested, 2.6% active; Potency, µM (doses to about 57.7 µM), actives largely listed as inhibitors; Lysine-specific demethylase 5B (Homo sapiens), Q9UGL1; active = well fitted inhibition curve with a large enough effect; inconclusive = small, poorly fitted or top-dose-only effect; inactive = no such curve, though single readings can be large or run the other way; note: potency is the fitted concentration of half-maximal effect; 0% is about no effect; nearly all actives have a fitted effect of over 70% in size
#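 Measured: NADH fluorescence change, 30 min, RT. System: KDM5BΔAP 200 nM final, H3K4me3 peptide, α-KG, Fe(II), ascorbate, NAD⁺ plus FDH, pH 7.5 HEPES. Compounds: titrated, 10 min pre-incubation with enzyme.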
# IP6K1 inh – Primary qHTS assay for small molecule inhibitors of Inositol hexaphosphate kinase 1 (IP6K1) | IP6K1 kinase, ADP-Glo luminescence, 2 h; hits give low values | 140,000 tested, 0.81% active | activity change, % (series mostly up to about 58 µM); in the data active = activity change below about -25%; note: % is set by controls: 0 for no effect and ±100 for the full control effect
#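 ADP-Glo luminescence measures ADP made by human IP6K1 during a 2 h RT reaction with ATP/IP6 (mix at 1.3 mM/130 uM); top library doses 57.5 and 19.1 uM final.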
# The depositor's hits bear a star; i = inactive; ? = inconclusive; / = not tested or not shown.
SMILES,KDM5B inh,IP6K1 inh
Cc1c(C(=O)O)sc2ccsc12,i,/
CN1CCOc2c(C(=O)NCCc3cnc[nH]3)cc(-c3cccnc3)cc21,i,-13.1
COc1ccc(-c2ncc3c(n2)OCCN(C)C3=O)cc1OC,28.2µM*,-4.1
CCc1cccc(C)c1NC(=O)c1cc(=O)c2cc(C)ccc2o1,i,/
CC(=O)NC1(C)CCN(Cc2ccccc2-c2ccc3c(ccn3C)c2)C1 (stereo unspecified),35.5µM*,-11.7
COc1cccc(C(=O)Nc2ccc(NS(=O)(=O)c3ccc4c(c3)OCCCO4)cc2)c1,i,/
CC(=O)N1CCN(C(=O)c2ccc(-c3ncc4cnc(-c5cccc(F)c5)cn34)cc2)CC1,?,-11.6
O=C(NCc1ccoc1)c1ccc2nc(-c3ccc(F)cc3)cn2c1,25.1µM*,-5.7
CCOc1ccc2c(=O)c(-c3ccccc3OC)c(C)oc2c1,i,/
CNc1ncccc1C(=O)N1CC[C@@H](c2ccc3c(c2)OCO3)[C@H](O)C1,28.2µM*,33.1
CCN(CC)C(=O)CN(C)C(=O)Nc1cccc(Cl)c1,i,/
COc1ccc(CN(C)c2nn3c(=O)cc(C)nc3s2)cc1OC,i,/
Cc1ccc(-c2nnc([C@H]3CCN(C(C)C)C3)o2)cc1,31.6µM*,8.4
C=CCOc1ccc(CNCc2ccco2)cc1OCC,i,/
Cc1ccc(-c2ccc3nnc(CNC(=O)c4ccc5c(c4)OCO5)n3n2)cc1,i,3.2
c1ccc(OCc2noc(-c3ccc(NCC4CCCCO4)nc3)n2)cc1 (stereo unspecified),?,13.0
O=C(c1cc(-c2cccnc2)c2nncn2n1)N1CCOCC1,89.1µM*,1.3
O=Cc1cc(Cc2ccccc2Cl)cc(Br)c1O,i,/
COCCn1ccc2c(C3=CCOCC3)nc(-c3cccc(N4CCOCC4)c3)cc21,?,-3.6
CC1(c2ccccc2)N(Cc2ccccc2F)C(=O)OC12CCN(c1cccnc1)CC2 (stereo unspecified),?,-14.8
O=C(NCc1ccccc1F)C1CCCN(Cc2cccc(-c3cccs3)c2)C1 (stereo unspecified),/,4.3
COc1ccc(CNC(=O)c2c(C)nc3cnccn23)cc1,/,-0.8
C[C@]1(CO)[C@H]2Cc3sc(-c4ccccc4)nc3[C@@H](CC(=O)O)[C@]2(C)CC[C@H]1O,31.6µM*,-1.5
Cc1ccc(-c2ccc3nnc(CNC(=O)Cc4ccccc4Cl)n3n2)cc1C,?,7.6
CN(C)C(=O)C1CCCN(c2nc3ncccc3o2)C1 (stereo unspecified),25.1µM*,0.0
SMILES,KDM5B inh,IP6K1 inh
CC(C(=O)NCc1cccs1)N1CCC(O)CC1 (stereo unspecified),i,/
Cc1cnc(C(=O)Oc2ccc3oc4ccccc4c3c2)cn1,i,/
CCC1(CO)CCCN(CCCOc2ccc(C(N)=O)cc2)C1 (stereo unspecified),i,-11.4
FC(F)(F)Oc1cccc(CN2CCC[C@H]2c2nc(-c3ccc(N4CCOCC4)nc3)no2)c1,28.2µM*,6.5
O=c1cc(N2CCOCC2)oc2c(-c3ccccc3)nccc12,31.6µM*,-12.8
O=C(c1cc(Br)cn2ccnc12)N1CCC(N2CCCNC2=O)CC1,?,0.6
O=C1[C@@H]2C[C@@H](CN2Cc2ccccc2)Oc2ccccc2N1CC1CC1,i,8.9
Cc1ccc(-c2ccc(N)nc2)c2cccnc12,25.1µM*,7.3
CCCc1noc(-c2nc(-c3ccc(OC)c(OC)c3)no2)n1,i,14.0
COc1cccc(Nc2ccc3c(n2)C(C)(C(=O)NC2CCC(O)CC2)CN(C)C3)c1 (stereo unspecified),?,-4.4
O=C(Nc1ccc2nnc(-c3ccc(C(=O)N4CCSCC4)cc3)n2c1)C1CCC1,28.2µM*,-6.1
Cc1nn(C)c2nc(-c3ccccn3)nc(NCc3ccc4c(c3)OCO4)c12,?,-11.2
c1ccc(-c2noc(-c3cncnc3NCc3ccc4c(c3)OCO4)n2)cc1,12.6µM*,-18.6
O=C1CCCCC(Cc2ccccc2)(C(=O)N2CCN(c3ccccn3)CC2)N1 (stereo unspecified),/,-14.9
CC(C)c1noc(-c2ccn3c(CNC(=O)c4ccc(F)c(Cl)c4)nnc3c2)n1,?,10.0
CN1CCOc2c(C(=O)NCCc3cnc[nH]3)cc(-c3ccc(N4CCOCC4)cc3)cc21,?,-19.0
COc1ccc(CN2Cc3[nH]cnc3C[C@H]2c2nc(-c3ccc4ccccc4c3)no2)cc1,15.8µM*,9.9
COCCNC(=O)CNC(=O)c1ccc(-c2cccc(C(F)(F)F)c2)cc1,/,2.2
